Source: PubChem
ClpP mod: qHTS Assay for Activators of ClpP; ATP-dependent Clp protease proteolytic subunit (Bacillus subtilis (strain 168)), P80244; purified B. subtilis ClpP, FRET peptide cleavage, 20 min; Potency, µM (top dose mostly 57.5 µM), without a hit: at the top dose activity change, negative = active; 1.9% of 340,000 active; active means well fitted falling curve with a large enough effect; inconclusive means small, poorly fitted or top-dose-only effect; inactive means no such curve, though single readings can be large or run the other way; further: the source files actives as falling curves though it sought activators and does not explain the sign; nearly all actives have a fitted effect of over 65% in size
Target sequence (P80244 whole entry, looked up): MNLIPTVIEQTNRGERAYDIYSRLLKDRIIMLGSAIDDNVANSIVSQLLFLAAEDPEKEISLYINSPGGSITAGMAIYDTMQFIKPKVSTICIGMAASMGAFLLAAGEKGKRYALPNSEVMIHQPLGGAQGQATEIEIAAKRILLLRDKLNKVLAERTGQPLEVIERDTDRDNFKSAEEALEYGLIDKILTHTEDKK
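Buffer: 100 mM Tris/HCl pH8, 100 mM KCl, 0.05% low protease BSA, 2.5% glycerol, 0.01% Tween-20. ClpP 10 microg/mL final; 20 min RT; delta FRET normalized to ADEP and DMSO controls.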
GLP1R ag: agonists of human GLP-1 receptor; P43220; HEK293 GLP-1R CRE-luciferase, luminescence, 4-6 h; cells express a hypersensitive GLP-1R form; Potency, µM (doses to about 45.6 µM), inactives show at the top dose activation, most hits filed as activators; 0.007% of 380,000 active; AID 624172; further: % of control where 0% means no effect
Target sequence (P43220 whole entry, looked up): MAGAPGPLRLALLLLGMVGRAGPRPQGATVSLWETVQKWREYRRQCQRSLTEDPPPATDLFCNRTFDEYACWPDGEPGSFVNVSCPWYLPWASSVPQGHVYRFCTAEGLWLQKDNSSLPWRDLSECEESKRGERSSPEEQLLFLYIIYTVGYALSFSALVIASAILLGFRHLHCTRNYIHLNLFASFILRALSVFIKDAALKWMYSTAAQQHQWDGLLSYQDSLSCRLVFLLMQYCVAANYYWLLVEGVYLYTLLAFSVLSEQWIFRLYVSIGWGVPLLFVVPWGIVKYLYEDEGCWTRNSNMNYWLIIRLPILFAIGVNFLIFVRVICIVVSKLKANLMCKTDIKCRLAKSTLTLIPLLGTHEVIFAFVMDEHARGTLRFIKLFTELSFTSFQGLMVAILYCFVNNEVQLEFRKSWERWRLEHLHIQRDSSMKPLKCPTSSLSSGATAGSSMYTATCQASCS
HEK293 tox: cytotoxicity counter-screen for GLP-1 receptor inverse agonists | Potency, µM (series often up to 38.3 µM), without a hit: at the highest dose activity change, negative = inhibition, most hits filed as inhibitors | 0.13% of 410,000 active | HEK293 cAMP-luciferase reporter cells, luminescence, 24 h | AID 624418;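 further: loss of luciferase light is scored as toxicity; on the % scale 0 is the no-effect control and ±100 the full control effect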
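To flag toxic compounds, the library was rerun on cells for 24 hr at 37 deg C and 5% CO2. Viability-linked luminescence was captured 12 min after adding luciferase detection reagent.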
GLP1R inv ag: inverse agonists of human GLP-1 receptor | HEK293 GLP-1R CRE-luciferase, luminescence, 24 h; GLP-1R form is constitutively active | AID 624417 | 1.6% of 410,000 active | Potency, µM (top dose mostly 38.3 µM), for inactives: at the highest dose activity change, negative = inhibition, hits mostly inhibitors; further: on the % scale 0 is the no-effect control and ±100 the full control effect; nearly all actives have a fitted effect of over 55% in size
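Inverse agonism was detected as reduced cAMP-driven luciferase luminescence after 24 h compound treatment. The cells were HEK293 clones expressing constitutively active human GLP-1R with the reporter. Reporter-only and GPR119 cell lines served as counterscreen controls.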
* hit, by the source's call; i = inactive; ? = inconclusive; / = no result shown; [ ] = dose if it differs, or a comment. In the library only some 3.2% were active in any assay of this set; here they are far more common. Unless noted, the call rests on the fitted dose curve; in most records, active means well fitted curve in the direction sought with a large enough effect; inconclusive means small, poorly fitted or top-dose-only effect, or another doubt; inactive means no such curve, though single readings can be large; an effect the other way counts as inactive or inconclusive. Potency means the concentration at half of the fitted maximal effect.

SMILES	ClpP mod	GLP1R ag	HEK293 tox	GLP1R inv ag
O=C(CN1CCN(c2cccc(Cl)c2)CC1)N1CCCC1	0%	-10%	-13%	-4%
Cc1ccccc1Cn1nnc2c(=O)[nH]c(C3CCN(C(=O)c4ccccc4)CC3)nc21	0%	/	-17%	25%
O=C(CSc1nc2ccccc2s1)N1c2ccccc2Sc2ccc(C(F)(F)F)cc21	-1%	-4%	3%	5µM*
Cc1ccc(CN(Cc2cccn2-c2nnc(N3CCCC3=O)s2)C(=O)Nc2ccccc2C(F)(F)F)cc1	-10%	/	-15%	?
Cc1ccc(-c2cc(C(F)(F)F)c(C#N)c(SCCC#N)n2)o1	4.5µM*	0%	58%	2%
CC(C)n1cc(/C=C2/NC(=O)N(c3cccc(Cl)c3)C2=O)c2ccccc21	1%	-6%	-21%	-4%
CCCSc1nc2sc3c(c2c(=O)n1CC)CC(C)(C)OC3	/	20%	-13%	10µM*
Cc1ccc(NC(=O)CN2C(=O)NC3(CCCCCC3)C2=O)cc1Cl	-1%	0%	?	?
Cc1ccnc(Nc2nc3ccccc3o2)n1	1%	-6%	?	2.5µM*
CC(=O)c1oc2ccccc2c1N	-17%	0%	6%	0%
CCc1ccccc1NC(=S)N1CCN(c2cccc(OC)c2)CC1	10µM*	-3%	7%	-28%
CC(=O)c1ccc(N2CCN(C(=O)c3ccc(Cn4c(=O)[nH]c5ccccc5c4=O)cc3)CC2)cc1	?	/	0%	-4%
CCN(CC)c1nn2c(=O)c(C(=O)NCc3ccc(F)cc3)cnc2s1	?	/	-7%	4%
Cc1[nH]c(-c2ccc(F)cc2)cc1C(=O)N1CCN(c2cccc(Cl)c2)CC1	/	6%	?	5µM*
CS(=O)(=O)c1ncc(Cl)c(C(=O)N(Cc2ccc(Cl)cc2)Cc2ccco2)n1	2%	/	?	8.9µM*
CCOC(=O)c1cnc2c(C(F)(F)F)cccc2c1N1CCN(C)CC1	/	20%	-1%	?
CS(=O)(=O)c1ncc(N(Cc2ccccc2)Cc2ccco2)c(C(=O)Nc2cccc(C(F)(F)F)c2)n1	-12%	/	-12%	?
CC(=O)c1cccc(NC(=S)NC(=O)c2ccc(Cl)cc2)c1	-2%	-4%	?	3%
CCOC(=O)C1=C(C)NC2=C(C(=O)C(C(=O)OCC)C(c3ccco3)C2)C1c1ccccn1 (centres undefined)	32µM*	13%	145%	0%
CN(CC(=O)NCCCN1CCOCC1)S(=O)(=O)c1ccc(Cl)cc1	20µM*	-2%	-22%	-29%
CCCCN(c1ccccc1)S(=O)(=O)N(C)C	/	0%	-6%[7.66 µM]	-11%[7.66 µM]
COc1ccccc1-c1ccc(/C=C2/C=C(C)OC2=O)o1	32µM*	-2%	-4%	-1%
Cc1cc(C)n(-c2nnc(Nc3ccc(C)c(Cl)c3)c3ccccc23)n1	-4%	-2%	3%	?
COC(=O)C1=CN(C)C=C(C(=O)OC)C1c1ccsc1	7.9µM*	1%	254%	-3%
OC(COc1ccc(Cl)c2ccccc12)CN1CCN(c2ccccn2)CC1 (centres undefined)	-22%	0%	-5%	10µM*
SMILES	ClpP mod	GLP1R ag	HEK293 tox	GLP1R inv ag
CCC(=O)Nc1c(C#N)c2nc3ccccc3nc2n1C1CCCCC1	-19%	2%	17%	?
CCOc1ccc(-c2nc(Cn3c(=O)cc(C)c4c(C)nn(-c5ccccc5)c43)c(C)o2)cc1	-4%	/	5%	3%
CCOC(=O)Cc1c(C)c2ccc(N(CC)CC)cc2oc1=O	22µM*	18%	i	?
CCC(C(=O)Nc1cc(OC)ccc1OC)n1nc(-c2ccccc2)c2c(c1=O)CCCC2 (centres undefined)	-3%	/	-10%	13µM*
COC(=O)c1ccccc1NC(=O)N1CCN(c2ccccc2F)CC1	/	16%	-13%	?
COc1ccc2cc(CNCCOCCOCCNCc3ccc4cc(OC)ccc4c3)ccc2c1	-8%	-37%	4µM*	?
Cc1csc(NC(=O)CSc2ncnc3c2cnn3-c2ccccc2Cl)n1	-2%	-16%	-19%	?
CCC1CCCN1Cn1cnc2c([nH]c3ccc(OC)cc32)c1=O (centres undefined)	18µM*	-8%	-21%	13%
CC12CCC(C(=O)NNc3ccc([N+](=O)[O-])cc3)(CC1=O)C2(C)C (centres undefined)	-2%	-8%	10%	8.9µM*
CCc1ccc(NC(=O)CN2C(=O)CSc3ccc(S(=O)(=O)N(C)C)cc32)cc1	1%	/	-4%	?
CCOC(=O)C1CCN(C(=O)c2cn(CCOC)c(=O)c3c2c2ccccc2n3C)CC1	7.9µM*	-8%	3%	0%
Cn1nc(C(C)(C)C)cc1C(=O)NNC(=O)c1ccccc1Cl	0%	-10%	13%	1%
COc1ccc(NC(=O)C(C)n2nnc3sc(-c4ccccc4)cc3c2=O)cc1Cl (centres undefined)	3%	/	-13%	7%
O=C(O)c1ccc2c(c1)OCCO2	-1%	-8%	0%	1%
Cc1ccc(Nc2nc(N)nc(CCl)n2)c(C)c1	-2%	15%	-6%	4.5µM*
CCOC(=O)c1nc2ccc(C)cc2c2c1C1CC(c3c(Cl)cccc31)N2C(=O)OCc1ccccc1 (centres undefined)	-12%	12%	3%	5µM*
COC(=O)CN1CCN(C(c2ccccc2)c2ccccc2)CC1	4%	5%	21%	-3%
O=C(c1ccc(Cl)cc1)N1CCCCC1CCN1CCOCC1 (centres undefined)	-2%	/	3%	2%
COC(=O)c1ccc(Sc2ccc(Cl)cc2)c(N)c1	25µM*	3%	-5%	0%
O=C(NCC(=O)N1CCN(S(=O)(=O)c2ccccc2F)CC1)c1ccc2c(c1)OCO2	/	5%	-2%	1%
Cc1cccc(N(C)C(=O)CCS(=O)(=O)c2ccc3c(c2)oc(=O)n3C)c1	0%	/	-3%	-8%
COCCN(C(=O)COC(=O)COc1ccc2c(c1)CCC2)c1c(N)n(Cc2ccccc2)c(=O)[nH]c1=O	1%	-3%	0%	11%
Cc1cc(C(C)(C)C)ccc1OCCOCCN1CCCC1	1%	2%	6%	13µM*
O=C(NC1CCCC1)c1cccc(Cn2cc([N+](=O)[O-])cn2)c1	16µM*	10%	11%	-1%
COc1ccc(-c2cc(C(=O)Nc3c(C(=O)c4ccc(C)c(F)c4)oc4ccccc34)no2)cc1	0%	/	0%	13%
COc1cc(C2C3=C(CCCC3=O)Nc3ccc4ncccc4c32)ccc1O (centres undefined)	/	?	?	3%
Cc1ccccc1/C=C1\OC(=O)c2ccccc21	28µM*	14%	-8%	-5%
CN(C)S(=O)(=O)c1cccc(N=C2NN=C(c3ccccc3)CS2)c1	-6%	-10%	?	11µM*
COc1ccccc1/C=C/C=C(\C#N)C(=O)NC(C)c1ccccc1 (centres undefined)	/	13%	?	11µM*
CCC1CCc2nc3sc(C(=O)Nc4ccc(F)cc4F)c(N)c3cc2C1 (centres undefined)	-2%	0%	1%	-10%
